From PubChem
G9a inh: qHTS Assay for Inhibitors of Histone Lysine Methyltransferase G9a; G9a H3K9 monomethylation, AlphaScreen, 2 h; Potency, µM (titrated, usually from 102 µM), hits mostly inhibitors; actives 8.8% (n = 350,000); Histone-lysine N-methyltransferase EHMT2 (Homo sapiens), Q96KQ7; AID 504332, 2011; note: nearly all actives have a fitted effect of over 75% in size
Target sequence (Q96KQ7 913-1193 limits assumed): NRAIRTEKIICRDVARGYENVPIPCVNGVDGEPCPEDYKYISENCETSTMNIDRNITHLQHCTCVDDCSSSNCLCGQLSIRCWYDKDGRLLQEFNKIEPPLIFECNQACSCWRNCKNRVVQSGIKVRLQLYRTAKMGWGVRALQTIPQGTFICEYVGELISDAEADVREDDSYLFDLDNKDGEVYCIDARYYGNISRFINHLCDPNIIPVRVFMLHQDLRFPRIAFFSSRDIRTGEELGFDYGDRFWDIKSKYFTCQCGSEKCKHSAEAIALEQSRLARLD
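Chemiluminescent proximity detection of H3K9 monomethylation, read after 10 min bead incubation in the dark. Reaction: 20 nM G9a, 500 nM biotin-H3K9 peptide, 20 uM SAM cofactor, 2 h, room temperature, following 15 min enzyme-compound preincubation.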
BAZ2B inh: qHTS Assay for Inhibitors of BAZ2B | AlphaScreen BAZ2B-H3K14Ac peptide displacement | actives 4.4% (n = 360,000) | Potency, µM (highest dose often 114 µM), most hits filed as inhibitors; note: nearly all actives have a fitted effect of over 60% in size
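Complex of BAZ2B and biotin-H3K14Ac (50 nM apiece) forms over 30 min at RT, then faces library compounds up to 110 uM for another 30 min; AlphaScreen beads added, 20 min dark incubation, luminescence read.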
JMJD2A Tudor inh: qHTS Assay for Inhibitors of JMJD2A-Tudor Domain. Lysine-specific demethylase 4A (Homo sapiens), O75164. AlphaScreen JMJD2A-Tudor / H3K4me3 peptide binding. Potency, µM (titrated, usually from 114 µM), actives largely listed as inhibitors. actives 4.4% (n = 390,000). AID 504339, 2011; note: nearly all actives have a fitted effect of over 50% in size
HP1b binding inh: HTS for Inhibitors of HP1-beta Chromodomain Interactions with Methylated Histone Tails; Chromobox protein homolog 1 (Homo sapiens), P83916; AlphaScreen HP1-beta / biotin-H3K9me3 peptide binding; Potency, µM (titrated, usually from 114 µM), usual class: inhibitors; actives 0.56% (n = 390,000); note: nearly all actives have a fitted effect of over 70% in size
Target sequence (P83916 whole entry, looked up): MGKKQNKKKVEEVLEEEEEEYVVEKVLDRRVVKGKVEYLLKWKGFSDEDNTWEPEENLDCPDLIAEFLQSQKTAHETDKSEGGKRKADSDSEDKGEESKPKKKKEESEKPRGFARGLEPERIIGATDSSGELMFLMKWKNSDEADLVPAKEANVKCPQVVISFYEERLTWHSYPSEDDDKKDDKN
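HP1-beta protein (50 nM final) preincubated 30 min at room temperature with biotinylated H3(1-18)K9me3 peptide (50 nM) in PBS pH 7.4, 0.01% Tween-20, then compound added for 30 min. AlphaScreen streptavidin donor/nickel chelate acceptor beads (10 ug/mL final), 30 min dark, luminescence read.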
L3MBTL1 inh: qHTS Assay for the Inhibitors of L3MBTL1; actives 0.66% (n = 230,000); AID 485360, 2010; Potency, µM (top dose mostly 57.1 µM), actives largely listed as inhibitors; AlphaScreen L3MBTL1–H3K9me1 peptide binding; note: nearly all actives have a fitted effect of over 60% in size
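L3MBTL1 50 nM + b-AHA-H3(1-15)K9me1 75 nM, 30 min RT; compound added, 30 min RT; streptavidin donor/Ni-chelate acceptor beads 10 ug/mL each final, 30 min RT dark; AlphaScreen read.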
Sfp inh: qHTS Assay for Inhibitors of Bacillus subtilis Sfp phosphopantetheinyl transferase (PPTase) | Biochemical Sfp PPTase activity, qHTS | actives 3.5% (n = 310,000) | AID 1490, 2009 | 4'-phosphopantetheinyl transferase ffp (Bacillus subtilis), Q9F4F7 | Potency, µM, hits mostly inhibitors;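 note: the enzyme is Sfp with the accession as filed and its product quenches rhodamine fluorescence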
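With Hepes-Na pH 7.6 buffer containing 10 mM MgCl2, Sfp (15 nM) modified BHQ-2-YbbR (12.5 uM) using rhodamine-CoA (5 uM). Two reads 30 minutes apart at 525/598 nm yielded each well's rate.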
Each line names hits and unclear results; the compound was inactive in the other large screens. Rows were chosen to be rich in hits. Some 12% of all compounds tested hit in one or more screens of this group. Calls come from the whole dose curve; as a rule, active = well fitted curve in the direction sought with a large enough effect; inconclusive = small, poorly fitted or top-dose-only effect, or another doubt; inactive = no such curve, though single readings can be large; an effect the other way counts as inactive or inconclusive.

O=C(CSc1n[nH]c(-c2ccccc2)n1)Nc1ccccc1O	G9a inh 50µM (no result: L3MBTL1 inh)
COc1ccccc1-c1cncnc1Nc1ccc(F)cc1	none (no result: G9a inh, BAZ2B inh, JMJD2A Tudor inh, HP1b binding inh, L3MBTL1 inh)
CC(C)(C)OC(=O)N1CCC(c2cc(=O)n3[nH]cc(C(=O)Nc4ccc(F)c(Cl)c4)c3n2)CC1	none
CCN(CC)CCN(C(=O)c1cc2ccccc2cc1OC)c1nc2ccc(F)cc2s1	G9a inh 40µM, BAZ2B inh inconclusive, JMJD2A Tudor inh 32µM (no result: L3MBTL1 inh)
O=C(Nc1cccc(C(F)(F)F)c1)c1cccnc1N1CCN(CCO)CC1	none
O=C(c1ccco1)N1CCN(Cc2nc3cc(Cl)ccc3c(=O)[nH]2)CC1	JMJD2A Tudor inh 14µM
Cn1c(CNC(=O)c2ccc3c(c2)OCO3)nnc1SCC(=O)Nc1ccc(F)cc1F	none (no result: L3MBTL1 inh)
COc1cc(CCC(=O)Nc2cccc(C(F)(F)F)c2)cc(OC)c1OC	G9a inh 45µM
CNC(=O)CSc1nc2nn(-c3ccccc3)c(=O)c-2c2n1CCCCC2	none
CC(c1ccccc1)n1c(-c2ccccc2F)n[nH]c1=S (stereo not given)	JMJD2A Tudor inh 22µM (no result: G9a inh)
CCc1cc(=O)oc2c(CNCc3ccccc3F)c(O)c(Cl)cc12	G9a inh 50µM, BAZ2B inh inconclusive, JMJD2A Tudor inh inconclusive (no result: L3MBTL1 inh)
CCOc1ccccc1N1CCN(C(=O)c2cc3ccccc3cc2OC)CC1	none (no result: Sfp inh)
Cc1ccnc(SCC(=O)c2cccc([N+](=O)[O-])c2)n1	G9a inh 22µM, Sfp inh 50µM
NNC(=O)c1cc2c(s1)CCCCCC2	G9a inh inconclusive
S=c1[nH]nc(Cc2ccccc2)n1-c1cccc2ccccc12	G9a inh 10µM, JMJD2A Tudor inh 25µM
O=C(Cc1ccccc1)Nc1nc(=O)c2ccccc2s1	G9a inh 25µM, Sfp inh inconclusive
Cc1cccc(C(=O)Nc2sc3c(c2C(=O)NC(C)C)CCCC3)c1	none (no result: L3MBTL1 inh, Sfp inh)
COc1ccc2c(C)cc(N3CCCCCC3)nc2c1	G9a inh inconclusive, BAZ2B inh 22.4µM, JMJD2A Tudor inh 12.6µM, Sfp inh inconclusive (no result: L3MBTL1 inh)
CC1CCN(C(C(=O)NC2CCCCC2)c2cc3c(cc2[N+](=O)[O-])OCO3)CC1 (stereo not given)	G9a inh inconclusive, BAZ2B inh inconclusive
COc1cc(C)cc(C(=O)C=Cc2ccccc2)c1O	JMJD2A Tudor inh 56.2µM, HP1b binding inh inconclusive (no result: G9a inh, BAZ2B inh, L3MBTL1 inh, Sfp inh)
NC(=O)c1c(NC(=O)Cn2cnc([N+](=O)[O-])n2)sc2c1CCCC2	G9a inh inconclusive (no result: L3MBTL1 inh)
CCC1CN(C(=O)C2CCN(S(=O)(=O)c3c(C)noc3/C=C/c3ccccc3F)CC2)c2cc(Cl)ccc2O1 (stereo not given)	none (no result: L3MBTL1 inh, Sfp inh)
CCOc1ccc(Nc2n[nH]c(=S)s2)cc1	JMJD2A Tudor inh inconclusive
COc1ccc(CNC(=O)c2cc3c(=O)n4cccc(C)c4nc3s2)cc1	none (no result: L3MBTL1 inh, Sfp inh)
Cn1cccc1/C=N/n1c(-c2ccc(C(C)(C)C)cc2)n[nH]c1=S	G9a inh 7.9µM, BAZ2B inh 45µM, JMJD2A Tudor inh 50µM, HP1b binding inh 50µM, L3MBTL1 inh inconclusive
CCn1c(SCC(=O)NC2CC2)nnc1-c1cccc(OC)c1	none (no result: G9a inh, L3MBTL1 inh)
Cc1cc(OCC(O)CN2CCN(c3ccccn3)CC2)cc(C)c1Cl (stereo not given)	G9a inh 45µM, BAZ2B inh inconclusive, JMJD2A Tudor inh inconclusive
C/C(=N\NC(=O)c1ccn(C)n1)c1ccco1	G9a inh inconclusive (no result: L3MBTL1 inh)
COc1cc(OC)c(C(=O)OCC(=O)N2CCOCC2)cc1OC	none (no result: L3MBTL1 inh)
CC(C)C[C@H](NC(=O)N1CC(=O)Nc2ccccc21)C(=O)N[C@@H](C(=O)O)c1ccccc1	none (no result: L3MBTL1 inh)
Cc1ccc(C(=O)NCCNC(=O)COc2ccc(C)c(C)c2)cn1	none (no result: L3MBTL1 inh)
CC(C)n1c(SCC(=O)Nc2ccc(N3CCOCC3)cc2)nnc1-c1ccco1	JMJD2A Tudor inh 32µM (no result: L3MBTL1 inh)
COC(=O)c1ccccc1S(=O)(=O)Nc1cc(=O)c2ccccc2[nH]1	none (no result: G9a inh, BAZ2B inh, HP1b binding inh, L3MBTL1 inh, Sfp inh)
c1ccc(-n2c(SCc3nc(-c4cccs4)no3)nnc2-c2ccco2)cc1	G9a inh inconclusive, BAZ2B inh inconclusive, JMJD2A Tudor inh inconclusive (no result: L3MBTL1 inh)
CCOC(=O)c1sc2nc(N3CCCC3)c3c(c2c1N)CC(C)(C)OC3	G9a inh inconclusive
O=[N+]([O-])c1cnccc1Nc1cccc(F)c1	G9a inh 7.08µM, BAZ2B inh inconclusive
Cc1ccc2[nH]c3c(c2c1)CN(C(=O)CN1CC(C)OC(C)C1)CC3 (stereo not given)	G9a inh inconclusive
Cn1cc(Br)c(C(=O)Nc2c(F)c(F)c(F)c(F)c2F)n1	none
CN1CCN(c2ccc(NC(=O)c3ccc4ccccc4c3)cc2)CC1	BAZ2B inh inconclusive (no result: L3MBTL1 inh)
COc1ccc(NC2CCCN(C(=O)CSc3ccncc3)C2)cc1 (stereo not given)	G9a inh 40µM, BAZ2B inh 50µM, Sfp inh inconclusive (no result: L3MBTL1 inh)
COc1cc2c(cc1O)CCC1C2CC[C@]2(C)[C@@H](O)CC[C@@H]12 (stereo not given in full)	G9a inh 40µM (no result: BAZ2B inh, JMJD2A Tudor inh, HP1b binding inh, L3MBTL1 inh, Sfp inh)
CCN(CC)S(=O)(=O)c1ccc(OC)c(NC(=O)c2cc3c(=O)n4ccccc4nc3s2)c1	G9a inh 40µM
CC1CCc2sc(C(=O)N/N=C/c3ccc(O)cc3)cc2C1 (stereo not given)	none
S=c1[nH]nc(-c2ccccn2)n1/N=C/c1ccc(Cl)cc1	G9a inh 2.2µM, BAZ2B inh 18µM, JMJD2A Tudor inh 5.6µM, L3MBTL1 inh 16µM
Fc1ccc2nc(N3CCOCC3)sc2c1	none (no result: BAZ2B inh, L3MBTL1 inh)
COc1ccc(N2CCN(c3nc(-c4cccs4)nc4ccccc34)CC2)cc1	G9a inh 20µM, BAZ2B inh inconclusive, JMJD2A Tudor inh inconclusive, HP1b binding inh inconclusive (no result: L3MBTL1 inh)
Cc1cc(=O)oc2cc(OCC(=O)NCCc3ccccc3)ccc12	none (no result: L3MBTL1 inh)
Clc1ccc2c(NNc3ccccc3Cl)ccnc2c1	G9a inh 3.16µM, BAZ2B inh 2µM, JMJD2A Tudor inh inconclusive, L3MBTL1 inh inconclusive
